Measurements as given in PubChem BioAssay (Tox21).
Records with an inconclusive call do not appear. Where a call stands in place of a potency, no number is given. Values without a mark were called inactive. Active and inactive are the calls of the source. Calls follow the shape of the dose curve; as a rule, active = well fitted inhibition curve with a large enough effect in the repeat runs; inconclusive = weak or mixed curves; inactive = no such curve, though single readings can be large or run the other way.

Each molecule was assayed against Cytochrome P450 1A2 (Homo sapiens) (UniProt P05177) (assay: Cytochrome P450 Family 1 Subfamily A Member 2 (CYP1A2) small molecule antagonists: luciferase reporter qHTS assay (AID 1671199; also: nearly all actives have a fitted effect of over 50% in size)). Conditions: P450-Glo CYP1A2 enzyme, luciferin luminescence, 1 h; series mostly up to 115 µM.
From the text: National Center for Advancing Translational Sciences [NCATS]
U.S. Environmental Protection Agency [EPA]
National Institutes of Environmental Health Sciences [NIEHS]
National Toxicology Program [NTP]
U.S. Food and Drug Administration [FDA]
Cytochrome P450 (CYP) enzymes are membrane-bound hemeproteins that play a key role in metabolism of drugs and xenobiotics. Evaluation of the effect of chemicals on CYP isozymes is useful to minimize the adverse drug reactions and toxicities in drug development process. Tox21 chemicals were tested for their effect on CYP enzyme activities by using P450-Glo (TM) screening systems (Promega Corporation, Madison, WI). These systems provide a luminescent method containing proluciferin substrates and are converted to luciferin products by CYP isozymes. The luciferin products formed are detected with a luciferin detection reagent, and the amount of light produced is proportional to CYP activity. P450-Glo (TM) CYP1A2 screening system (Catalog. No. V9770) was used to detect the compounds that interfere in CYP1A2 activity. The positive control compound used for CYP1A2 assay is furafylline (Sigma-Aldrich, St. Louis, MO).
Tox21 Assay Protocol Summary:
Two ul of enzyme-substrate mix was dispensed into medium binding white/solid 1536-well plates (Greiner Bio-One North America Inc., Monroe, NC) using a BioRaptr Flying Reagent Dispenser (FRD, Beckman Coulter, Brea, CA). Compounds dissolved in DMSO and positive control (furafyllline) were transferred to the assay plates at 23 nl using a Pintool station (Wako, San Diego, CA). The assay plates were incubated at room temperature for 10 min. Then 2 ul of NADPH regeneration solution was added to each well of the assay plates using an FRD and incubated at room temperature for 1 h. The reaction was stopped by adding 4 ul of detection reagent using an FRD and after 20 min incubation at room temperature the luminescence signal was measured using a ViewLux plate reader (Perkin Elmer, Shelton, CT). Data were expressed as relative luminescence units.
Potency is read from the fitted curve at half-maximal effect.

Cytochrome P450 1A2 (Homo sapiens), sequence (P05177 whole entry, looked up): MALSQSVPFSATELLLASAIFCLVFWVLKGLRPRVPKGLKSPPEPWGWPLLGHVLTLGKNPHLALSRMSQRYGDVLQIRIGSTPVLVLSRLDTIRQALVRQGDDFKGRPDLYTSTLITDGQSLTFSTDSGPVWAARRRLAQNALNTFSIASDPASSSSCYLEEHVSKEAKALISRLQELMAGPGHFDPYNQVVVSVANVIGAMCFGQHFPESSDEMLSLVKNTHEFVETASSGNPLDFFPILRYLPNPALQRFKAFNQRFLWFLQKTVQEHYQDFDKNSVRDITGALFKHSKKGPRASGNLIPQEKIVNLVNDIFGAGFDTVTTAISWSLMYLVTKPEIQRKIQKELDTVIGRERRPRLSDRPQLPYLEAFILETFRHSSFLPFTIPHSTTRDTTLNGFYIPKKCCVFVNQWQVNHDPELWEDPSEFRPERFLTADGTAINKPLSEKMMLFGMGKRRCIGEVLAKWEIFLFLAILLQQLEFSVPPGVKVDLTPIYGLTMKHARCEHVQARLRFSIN

SMILES	Potency	activity change, negative = inhibition
CC(=O)OC(C(=O)c1ccccc1)c1ccccc1 (stereo not given)	40.1 µM (active)	–
O=C1OC(=O)c2ccccc21	inactive	–
CCCO	inactive	–
C1=C\CC/C=C\CC/1	inactive	–
C=CCOc1c(Br)cc(Br)cc1Br	2.83 µM (active)	–
COc1cccc2sc(N)nc12	22.6 µM (active)	–
O=C(O)/C=C/c1ccccc1	inactive	–
COC(=O)CCC(=O)O	inactive	–
Cc1cc(C)cc([N+](=O)[O-])c1	inactive	–
C=C[C@@H](C)CCC=C(C)C	39.9 µM (active)	–
CCCCOC(=O)[C@@H](C)Oc1ccc(Oc2ccc(C(F)(F)F)cn2)cc1	20.1 µM (active)	–
CCOC(=O)CCCCCCCCC(=O)OCC	44.8 µM (active)	–
Nc1c(NC/C=C\COc2cc(CN3CCCCC3)ccn2)c(=O)c1=O	–	11.8% [at 23.6 µM]
CCCCCCCCCCCCCCCCI	–	-13.6% [at 23.6 µM]
O=S(=O)(O)SSS(=O)(=O)O	44.8 µM (active)	–
Cc1ccc(S(=O)(=O)NC(=O)NC2CCCCCCC2)cc1	inactive	–
N#CCCOCCOCCC#N	39.9 µM (active)	–
O=S1(=O)CCCC1	40.2 µM (active)	–
CC(=O)c1ccc(OCC(=O)N2CCCCC2)cc1	inactive	–
C[N+](C)(C)CC(O)CCl (stereo not given)	inactive	–

SMILES	Potency	activity change, negative = inhibition
O=C(COCCOCCOCC(=O)Nc1c(I)cc(I)c(C(=O)O)c1I)Nc1c(I)cc(I)c(C(=O)O)c1I	inactive	–
CCc1nccnc1C	inactive	–
O=C(Nc1cccc(C2=NCCN2)c1)Nc1cccc(C2=NCCN2)c1	–	12% [at 23.6 µM]
CC(=O)OCCCc1ccccc1	inactive	–
O=C(/C=C/c1ccccc1)NCCO	11.5 µM (active)	–
C=C(C)C(=O)OC	inactive	–
CCC1Nc2cc(Cl)c(S(N)(=O)=O)cc2S(=O)(=O)N1 (stereo not given)	inactive	–
Cc1cc(O)c2c(c1)C(=O)c1cccc(O)c1C2=O	15.5 µM (active)	–
NS(=O)(=O)c1ccc(Cl)c(S(N)(=O)=O)c1	inactive	–
CCOC(=O)C(=O)c1csc(NC=O)n1	19.5 µM (active)	–
O=CN1CCOCC1	44.8 µM (active)	–
CCCCCCCC[Si](OCC)(OCC)OCC	inactive	–
CC1CCC(C(C)(C)S)C(=O)C1 (stereo not given)	inactive	–
C=CCCCCCCCCCCC	–	-6.04% [at 10.5 µM]
CC(=O)OCC(=O)[C@@]1(O)[C@H](OC(C)=O)C[C@H]2[C@@H]3CCC4=CC(=O)C=C[C@]4(C)[C@@]3(F)[C@@H](O)C[C@@]21C	inactive	–
Cc1cccc(Nc2ccncc2S(=O)(=O)NC(=O)NC(C)C)c1	inactive	–
C=C(C)[C@@H]1CC[C@@H](C)C[C@@H]1O	39.9 µM (active)	–
CC(CC(=O)O)CC(C)(C)C (stereo not given)	inactive	–
O=P(O)(O)OCC(O)CO (stereo not given)	inactive	–
CN(C)CCOCCN(C)CCO	inactive	–
